# In PMC7862700, “An all-to-all approach to the identification of sequence-specific readers for epigenetic DNA modifications on cytosine”:
# Experiments:
# Assay in all cases: DAPPL (digital affinity profiling via proximity ligation, sequencing); 10 mM Tris-HCl pH 7.5, 50 mM NaCl, 1 mM DTT, 4% glycerol, room temperature, 30 min; GST-TFs on glutathione beads, 16-mer random dsDNA library, 0.1% formaldehyde crosslink after washing; high values mean tight binding
# Conditions in all cases: protein: recombinant; tags: N-terminal GST; dsDNA, one strand shown
# [1] = biological target: T1, FLI1 (Homo sapiens, UniProt Q01543 1-452)
# T1 sequence: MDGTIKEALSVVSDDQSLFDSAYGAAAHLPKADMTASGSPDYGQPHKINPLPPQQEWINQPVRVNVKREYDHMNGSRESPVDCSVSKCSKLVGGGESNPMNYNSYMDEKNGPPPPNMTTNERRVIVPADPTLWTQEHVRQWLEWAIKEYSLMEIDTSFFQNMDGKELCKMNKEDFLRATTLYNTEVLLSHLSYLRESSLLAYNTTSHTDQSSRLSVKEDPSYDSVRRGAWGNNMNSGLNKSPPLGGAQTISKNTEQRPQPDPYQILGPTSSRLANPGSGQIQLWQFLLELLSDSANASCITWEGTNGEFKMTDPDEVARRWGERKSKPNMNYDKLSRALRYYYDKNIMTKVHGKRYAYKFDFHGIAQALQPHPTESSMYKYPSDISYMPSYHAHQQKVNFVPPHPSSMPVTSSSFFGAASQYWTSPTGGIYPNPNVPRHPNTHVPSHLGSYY
# Outline: (§1)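 Pools were built from human transcription factors expressed in yeast as GST fusions, captured on glutathione beads and DNA-barcoded, along with a tag-only sample. Incubation with 200 nmole of a 16-mer random double-stranded DNA library lasted 30 min at room temperature in Tris/NaCl/DTT/glycerol buffer, and was followed by washing, 0.1% formaldehyde crosslinking, proximity ligation, PCR amplification and Illumina NextSeq500 sequencing. Binding signal is the quotient of each hexamer's read frequency for a factor and its frequency for the tag-only sample.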
# [2] = biological target: T2, ELK1 (Homo sapiens, UniProt P19419 1-428)
# T2 sequence: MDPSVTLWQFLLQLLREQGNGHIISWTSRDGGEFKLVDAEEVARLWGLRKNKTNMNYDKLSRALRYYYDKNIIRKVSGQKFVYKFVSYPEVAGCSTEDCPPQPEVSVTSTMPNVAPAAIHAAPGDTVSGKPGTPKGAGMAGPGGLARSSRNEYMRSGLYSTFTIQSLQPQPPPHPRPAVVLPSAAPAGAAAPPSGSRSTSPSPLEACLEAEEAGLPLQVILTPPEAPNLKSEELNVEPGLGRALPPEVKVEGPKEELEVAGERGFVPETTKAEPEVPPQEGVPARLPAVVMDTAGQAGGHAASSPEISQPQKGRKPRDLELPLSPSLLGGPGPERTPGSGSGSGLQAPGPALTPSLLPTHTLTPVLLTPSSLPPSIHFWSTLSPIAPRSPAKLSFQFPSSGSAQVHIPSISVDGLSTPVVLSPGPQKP
# Outline: as §1
# [3] = biological target: T3, GABPA (Homo sapiens, UniProt Q06546 1-454)
# T3 sequence: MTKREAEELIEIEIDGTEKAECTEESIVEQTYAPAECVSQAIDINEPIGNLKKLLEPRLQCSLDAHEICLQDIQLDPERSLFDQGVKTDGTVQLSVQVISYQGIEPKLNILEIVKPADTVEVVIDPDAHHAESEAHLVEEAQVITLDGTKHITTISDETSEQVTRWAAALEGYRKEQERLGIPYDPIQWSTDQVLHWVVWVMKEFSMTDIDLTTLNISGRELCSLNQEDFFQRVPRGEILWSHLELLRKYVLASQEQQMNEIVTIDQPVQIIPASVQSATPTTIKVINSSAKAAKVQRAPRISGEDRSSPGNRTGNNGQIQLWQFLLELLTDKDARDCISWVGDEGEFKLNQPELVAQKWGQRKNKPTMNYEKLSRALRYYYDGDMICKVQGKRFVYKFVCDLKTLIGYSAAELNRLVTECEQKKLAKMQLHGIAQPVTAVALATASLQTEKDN
# Outline: as §1
# [4] = biological target: T4, ERG (Homo sapiens, UniProt P11308 1-479)
# T4 sequence: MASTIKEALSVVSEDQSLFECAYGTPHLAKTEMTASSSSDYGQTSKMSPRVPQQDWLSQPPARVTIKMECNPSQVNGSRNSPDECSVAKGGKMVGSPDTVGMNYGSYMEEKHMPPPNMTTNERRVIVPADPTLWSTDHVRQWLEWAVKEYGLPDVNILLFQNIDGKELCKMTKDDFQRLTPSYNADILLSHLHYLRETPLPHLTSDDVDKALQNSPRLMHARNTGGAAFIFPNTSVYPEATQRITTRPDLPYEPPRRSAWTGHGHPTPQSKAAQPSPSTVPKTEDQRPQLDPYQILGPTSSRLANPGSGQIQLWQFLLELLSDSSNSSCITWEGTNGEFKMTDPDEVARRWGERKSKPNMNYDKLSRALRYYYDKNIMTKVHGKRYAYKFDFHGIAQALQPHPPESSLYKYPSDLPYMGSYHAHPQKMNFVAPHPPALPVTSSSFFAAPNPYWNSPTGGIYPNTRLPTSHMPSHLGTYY
# Outline: as §1
# [5] = biological target: ELF1 (Homo sapiens, UniProt P32519 1-619)
# Sequence of ELF1 (P32519 whole entry): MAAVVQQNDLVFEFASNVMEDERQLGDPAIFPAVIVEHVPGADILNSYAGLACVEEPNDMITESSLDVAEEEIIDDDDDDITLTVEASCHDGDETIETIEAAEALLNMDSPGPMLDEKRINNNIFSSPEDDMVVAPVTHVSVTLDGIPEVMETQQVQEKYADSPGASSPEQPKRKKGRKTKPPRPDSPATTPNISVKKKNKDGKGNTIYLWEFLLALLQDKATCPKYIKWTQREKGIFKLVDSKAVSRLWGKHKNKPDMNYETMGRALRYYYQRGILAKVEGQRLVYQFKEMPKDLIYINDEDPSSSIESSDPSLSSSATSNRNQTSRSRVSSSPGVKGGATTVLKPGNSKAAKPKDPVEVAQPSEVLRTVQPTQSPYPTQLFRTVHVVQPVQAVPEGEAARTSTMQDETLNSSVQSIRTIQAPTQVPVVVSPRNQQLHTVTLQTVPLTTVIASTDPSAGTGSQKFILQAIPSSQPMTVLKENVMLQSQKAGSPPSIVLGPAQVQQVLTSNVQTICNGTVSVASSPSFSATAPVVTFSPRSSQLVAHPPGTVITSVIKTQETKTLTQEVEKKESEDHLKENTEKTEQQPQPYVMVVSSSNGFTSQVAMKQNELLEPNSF
# Outline: as §1
# [6] = biological target: T5, EHF (Homo sapiens, UniProt Q9NZC4 1-300)
# T5 sequence: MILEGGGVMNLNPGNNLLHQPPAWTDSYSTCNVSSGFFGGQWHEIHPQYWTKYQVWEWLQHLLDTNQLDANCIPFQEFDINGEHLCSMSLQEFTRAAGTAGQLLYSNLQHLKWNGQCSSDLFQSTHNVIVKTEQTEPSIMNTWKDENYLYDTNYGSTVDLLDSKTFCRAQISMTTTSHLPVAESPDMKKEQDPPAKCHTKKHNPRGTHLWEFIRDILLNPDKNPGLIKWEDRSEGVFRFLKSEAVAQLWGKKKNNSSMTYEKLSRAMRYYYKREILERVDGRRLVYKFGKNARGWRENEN
# Outline: as §1
# [7] = biological target: SPI1 (Homo sapiens, UniProt P17947 1-270)
# Outline: as §1
# [8] = biological target: SPIB (Homo sapiens, UniProt Q01892 1-262)
# Sequence of SPIB (Q01892 whole entry): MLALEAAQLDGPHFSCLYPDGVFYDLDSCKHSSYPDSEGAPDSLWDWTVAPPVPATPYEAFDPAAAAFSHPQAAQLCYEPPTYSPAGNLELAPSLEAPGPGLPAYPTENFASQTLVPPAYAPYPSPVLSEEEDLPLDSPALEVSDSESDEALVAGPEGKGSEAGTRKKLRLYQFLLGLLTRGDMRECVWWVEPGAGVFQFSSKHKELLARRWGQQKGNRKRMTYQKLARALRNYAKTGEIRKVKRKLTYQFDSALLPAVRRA
# Outline: as §1
# [9] = biological target: T6, ELK3 (Homo sapiens, UniProt P41970 1-407)
# T6 sequence: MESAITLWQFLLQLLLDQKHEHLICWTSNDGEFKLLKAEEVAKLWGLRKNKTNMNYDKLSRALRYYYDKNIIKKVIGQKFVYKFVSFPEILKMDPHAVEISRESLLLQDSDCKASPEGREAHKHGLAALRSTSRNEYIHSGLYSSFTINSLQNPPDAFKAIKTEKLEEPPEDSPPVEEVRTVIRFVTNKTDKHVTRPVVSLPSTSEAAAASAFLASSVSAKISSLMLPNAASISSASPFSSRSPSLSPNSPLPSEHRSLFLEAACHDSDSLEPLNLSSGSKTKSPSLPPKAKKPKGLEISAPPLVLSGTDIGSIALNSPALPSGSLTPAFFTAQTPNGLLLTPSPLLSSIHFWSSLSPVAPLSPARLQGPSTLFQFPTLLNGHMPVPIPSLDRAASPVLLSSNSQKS
# Outline: as §1
sequence,measurement,setting,value
CTGCCG,binding signal,[1],"1.28 fold enrichment (6-mer frequency, TF over GST control)"
same,binding signal,[2],"1.45 fold enrichment (6-mer frequency, TF over GST control)"
same,binding signal,[3],"1.36 fold enrichment (6-mer frequency, TF over GST control)"
same,binding signal,[4],"1.26 fold enrichment (6-mer frequency, TF over GST control)"
same,binding signal,[5],"1.34 fold enrichment (6-mer frequency, TF over GST control)"
same,binding signal,[6],"1.39 fold enrichment (6-mer frequency, TF over GST control)"
same,binding signal,[7],"1.22 fold enrichment (6-mer frequency, TF over GST control)"
same,binding signal,[8],"1.41 fold enrichment (6-mer frequency, TF over GST control)"
same,binding signal,[9],"1.27 fold enrichment (6-mer frequency, TF over GST control)"
